Activity calls are given as the source filed them. Calls come from the whole dose curve; as a rule, active = well fitted curve in the direction sought with a large enough effect in the repeat runs; inconclusive = weak or mixed curves; inactive = flat fitted curve, though single readings scatter.
assay: qHTS assay to test for compound auto fluorescence at 535 nm (green) in HepG2 cell free culture (AID 720686); settings: Cell-free medium, green autofluorescence 485/535 nm; series mostly up to 91.3 µM
Source text: U.S. Tox21 Program National Center for Advancing Translational Sciences [NCATS] NIH Chemical Genomics Center [NCGC] U.S. Environmental Protection Agency [EPA] National Institutes of Environmental Health Sciences [NIEHS] National Toxicology Program [NTP] U.S. Food and Drug Administration [FDA] Tox21 Assay Overview: Compound auto fluorescence often interferes with screening of the compound library against various biological targets and signaling pathways. Some of these compounds may have fluorophoric properties. Such properties may interfere with the assay outputs resulting in false positives and/or negatives. To decrease such complications and ensure the compound activities are relevant in terms of biological response, the Tox21 10K compound library was screened for auto fluorescence. From the fluorophores used as reporter signals in our screening assays, the auto fluorescence equivalencies of compounds against three fluorophores have been evaluated: Triamterene, Fluorescein and Rose Bengal sodium for blue, green and red fluorescence, respectively. The fluorescence intensities were measured using Excitation/Emission wavelengths at 405/460nm, 485/535nm and 540/590nm for blue, green and red labels, respectively. This assay includes the green fluorescence data.
Tox21 Assay Protocol Summary: 5 uL of culture medium (MEM containing 10% FBS) per well was dispensed into black wall/clear bottom 1536-well plates using a Multidrop Combi Dispenser (ThermoFisher Scientific, Waltham, MA). After 23 nL compound or DMSO vehicle was transferred into assay plate by a pintool work station (Kalypsys, San Diego, CA), fluorescence intensities in the assay plates were measured by an Envision (PerkinElmer, Shelton, CT) plate reader using three labels for measuring blue, green and red fluorescence at […] 460, 535 and 590nm respectively.

| Structure (SMILES) | outcome |
| --- | --- |
| CCCC(=O)Cl | inactive |
| CC(c1ccc(O)cc1)(c1ccc(O)cc1)c1ccc(O)cc1 | inactive |
| COc1ccc(-c2ccccc2)cc1NNC(=O)OC(C)C | inactive |
| Oc1ccc(Cl)c(Cl)c1Cl | inactive |
| O=C(N[C@H](c1ccccc1)[C@@H]1CN2CCC1CC2)c1c(Cl)ccc(C(F)(F)F)c1Cl | inactive |
| C[N+](C)(C)CCCl | inactive |
| OC(c1ccc(Cl)cc1)(c1ccc(Cl)cc1)c1cccnc1 | inactive |
| CCOP(=O)(OCC)SCCSCC | inactive |
| O=C(NCc1cccnc1)Nc1ccc([N+](=O)[O-])cc1 | inactive |
| CC(C)(CCl)C(=O)Cl | inactive |
| OCCCBr | inactive |
| O=C1c2ccccc2C(=O)C1C(=O)C(c1ccccc1)c1ccccc1 | inactive |
| Clc1cc(C(Cl)(Cl)Cl)cnc1Cl | inactive |
| Cn1cc[n+](C)c1 (tested in a mixture with another compound) | inactive |
| O=C1C(Cl)C(CCl)CN1c1cccc(C(F)(F)F)c1 (stereo not given) | inactive |
| COc1nn(C(=O)NS(=O)(=O)c2ccccc2OC(F)(F)F)c(=O)n1C | inactive |
| NC(=O)CI | inactive |
| Nc1ccc(N=Nc2ccc(-c3ccc(N=Nc4c(S(=O)(=O)O)cc5cc(S(=O)(=O)O)c(N=Nc6ccccc6)c(O)c5c4N)cc3)cc2)c(N)c1 | inactive |
| C[C@@H]1CC[C@H]2[C@@H](C)C(=O)O[C@@H]3O[C@@]4(C)CC[C@@H]1[C@]32OO4 | inactive |
| COC(=O)c1cncn1C(C)c1ccccc1 (stereo not given) | inactive |

| Structure (SMILES) | outcome |
| --- | --- |
| O=C(Nc1ccccc1)Nc1cnns1 | inactive |
| S=C=NCc1ccccc1 | inactive |
| CCCN(CC1CC1)c1c([N+](=O)[O-])cc(C(F)(F)F)cc1[N+](=O)[O-] | inactive |
| O=C(C(Cl)(Cl)Cl)C(Cl)(Cl)Cl | inactive |
| CN(C)c1ccc(N(C)C)cc1 | inactive |
| CO/C=C(/C(=O)OC)c1ccccc1COc1cccc(C(F)(F)F)n1 | inactive |
| CCCCc1c(C)nc(NCC)nc1OS(=O)(=O)N(C)C | inactive |
| c1ccc(CN2CCNCC2)cc1 | inactive |
| CCOP(=S)(OCC)SCn1nnc2ccccc2c1=O | inactive |
| CCc1ccc(C(=O)NN(C(=O)c2cc(C)cc(C)c2)C(C)(C)C)cc1 | inactive |
| CC/C(=N\OC/C=C/Cl)C1=C(O)CC(C2CCOCC2)CC1=O (stereo not given) | inactive |
| CC[C@H]1C[C@H]2[C@@H]3CCC4=CC(=O)CC[C@@H]4[C@H]3CC[C@]2(C)[C@H]1O | inactive |
| C=CCN1CC[C@]23c4c5ccc(O)c4O[C@H]2C(=O)CC[C@@]3(O)[C@H]1C5 | inactive |
| O=S1(=O)OC(c2cc(Br)c(O)c(Br)c2)(c2cc(Br)c(O)c(Br)c2)c2ccccc21 | inactive |
| O=C(O)C1(c2ccc3c(c2)OC[C@H](Cc2ccc(-c4ccccc4)cc2)[C@H]3O)CCCC1 | inactive |
| O=S(=O)(O)C(F)(F)C(F)(F)C(F)(F)C(F)(F)F | inactive |
| CCOC(=O)COc1cc(-c2nn(C)c(OC(F)F)c2Cl)c(F)cc1Cl | inactive |
| C=CCC1([C@H](C)CCC)C(=O)NC(=O)NC1=O | inactive |
| CC(=O)c1cc2c(cc1C)C(C)(C)C(C)CC2(C)C (stereo not given) | inactive |
| O=C(O)COc1ccc(Cl)cc1 | inactive |
